Inconclusive results are not listed. Where a call stands in place of a potency, no number is given. Active and inactive are the calls of the source. The call rests on the fitted dose curve; in most records, active means well fitted activation curve with a large enough effect in the signal ratio in the repeat runs (not every such curve was filed as active); inconclusive means weak or mixed curves, or effect the other way; inactive means no such curve, though single readings can be large or run the other way; the % refers to the signal ratio.
Potency means the concentration at half of the fitted maximal effect.

A short description of this assay: qHTS assay for small molecule agonists of the antioxidant response element (ARE) signaling pathway (AID 743202). The conditions noted are these: HepG2 ARE-bla reporter, beta-lactamase FRET, 16 h; series mostly up to 73.3 µM. From the text: U.S. Tox21 Program National Center for Advancing Translational Sciences [NCATS] NIH Chemical Genomics Center [NCGC] U.S. Environmental Protection Agency [EPA] National Institutes of Environmental Health Sciences [NIEHS] National Toxicology Program [NTP] U.S. Food and Drug Administration [FDA] Tox21 Assay Overview: Oxidative stress has been implicated in the pathogenesis of a variety of diseases ranging from cancer to neurodegeneration. The antioxidant response element (ARE) signaling pathway plays an important role in the amelioration of oxidative stress. The CellSensor ARE-bla HepG2 cell line (Invitrogen) can be used for analyzing the Nrf2/antioxidant response signaling pathway. Nrf2 (NF-E2-related factor 2) and Nrf1 are transcription factors that bind to AREs and activate these genes. The CellSensor ARE-bla Hep G2 cell line contains a beta-lactamase reporter gene under control of the Antioxidant Response Element (ARE) stably integrated into HepG2 cells. The activation of the report gene under culture conditions can be detected by fluorescence intensity. This cell line has been used to screen the Tox21 10K compound library to identify agonists that induce oxidative stress.
Tox21 Assay Protocol Summary: The ARE-bla cells were dispensed at 2,000 cells/5 ul/well in 1536-well black wall/clear bottom plates using a Multidrop dispenser. After the assay plates were incubated at a 37 C/5% CO2 incubator for 5 hours, 23 nL of compounds dissolved in DMSO, positive controls or DMSO only was transferred to the assay plate by a pin tool. The plates were incubated at 37 C for 16 hours. After 1 uL of LiveBLAzer B/G FRET substrate was added using a Flying Reagent Dispenser, the plates were incubated at room temperature for 2 hours, and fluorescence intensity was measured by an Envision plate reader.
For orientation: In qHTS, concentration-response curves come from the screen itself.
Consider `O=C1OC[C@H](Cc2cccc(O)c2)[C@H]1Cc1cccc(O)c1`, for which the Potency entry is “inactive”.
The result for `CC(C)c1ccc(C(=O)N=C(N)N)cc1S(C)(=O)=O` reads “inactive”.
Consider `COc1ccc(C)cc1`, for which the Potency entry was “inactive”.
Regarding `COc1ccc(CCN(C)CCCN2CCc3cc(OC)c(OC)cc3CC2=O)cc1OC`, the Potency result was “inactive”.
Take `CC1CCCC(=O)C1=O` (stereo not given): the Potency result was “inactive”.
In the case of `O=C(O)CCS`, the Potency entry is “inactive”.
As for `CC1=C2[C@@H]([C@H](C)CC[C@H]2/C=C(\C)C(=O)O)[C@H](O)C1`, the entry is “inactive”; as for `O=C1CC[C@@H](C(=O)O)N1`, “inactive”.
As for `C=CCOC(=O)COCCC(C)C`, the entry is “inactive”; as for `Nc1ccc(NC(=O)c2ccc(N)cc2)cc1`, “inactive”.
As for `Cc1cccc(C)c1NC(=O)c1cc(S(N)(=O)=O)c(Cl)cc1O`, the entry is “inactive”; as for `O=S(=O)(Cl)c1c(Cl)cccc1Cl`, “inactive”; as for `CCN(CC)CC(=O)Nc1c(C)cccc1C(=O)OC`, “inactive”.
For the compound `Cc1ccc(NC(=O)N(C)C)cc1NC(=O)N(C)C`, the Potency entry was “inactive”.
As for `CC(=O)OCC(=O)[C@@]1(OC(C)=O)[C@@H](C)C[C@H]2[C@@H]3C[C@H](F)C4=CC(=O)C=C[C@]4(C)[C@@]3(F)[C@@H](O)C[C@@]21C`, the entry is “inactive”.
The result for `CC[C@H]1OC(=O)[C@H](C)[C@@H](O[C@H]2C[C@@](C)(OC)[C@@H](O)[C@H](C)O2)[C@H](C)[C@@H](O[C@@H]2O[C@H](C)C[C@H](N(C)C)[C@H]2O)[C@](C)(O)C[C@@H](C)/C(=N\OCOCCOC)[C@H](C)[C@@H](O)[C@]1(C)O` reads “inactive”; that for `CC(C)C1CCC(C(=O)N[C@H](Cc2ccccc2)C(=O)O)CC1` (stereo not given in full), “inactive”.
As for `Oc1ccc2c(c1)Cc1ccccc1-2`, the figure is 34.4 µM (active); as for `COC(=O)Nc1nc2ccc(C(=O)C3CC3)cc2[nH]1`, “inactive”.
For `CCCCOC(=O)CCCCC(=O)OCCCC`, the Potency result was “inactive”.
Consider `CC(C)(C)S`, for which the Potency entry is “inactive”.
Take `CCN(CC)c1ccc(C(=C2C=CC(=[N+](CC)CC)C=C2)c2ccc(S(=O)(=O)O)cc2S(=O)(=O)[O-])cc1`: the Potency result is “inactive”.
As for `COc1cc(NS(=O)(=O)c2ccc(N)cc2)nc(C)n1`, the Potency result is “inactive”.
As for `C1CCCCC1`, the entry is “inactive”.
The result for `CC1=CC[C@@]23C[C@@H]1C(C)(C)[C@@H]2CC[C@H]3C` reads “inactive”; that for `CCN(CC)CCNC(=O)c1cc(Cl)c(N)cc1OC`, “inactive”; that for `CC(=O)OCC(C)C`, “inactive”.
As for `CC(C)(C)NCC(O)COc1cccc2c1C[C@H](O)[C@H](O)C2` (stereo not given in full), the entry is “inactive”.
`O=C(Nc1ccc(C(=O)O)c(O)c1)c1ccccc1`: the Potency result was “inactive”.
Regarding `CC(C)(C(=O)c1cccnc1)c1cccnc1`, the Potency result is “inactive”.
Consider `BrC(Br)C(Br)Br`, for which the Potency result was “inactive”.
In the case of `O=C(/C=C/c1ccc([N+](=O)[O-])cc1)c1ccccc1`, the Potency result is “inactive”.
The result for `O=C(O)CCC(=O)c1ccc(-c2ccccc2)cc1` reads “inactive”.
As for `C=C(C)C(=O)OCCC(F)(F)C(F)(F)C(F)(F)C(F)(F)C(F)(F)C(F)(F)F`, the entry is “inactive”.
On to `N[C@@H](Cc1cc(I)c(O)c(I)c1)C(=O)O`, for which the Potency result is “inactive”.
As for `O=c1[nH]c2cc(C(F)(F)F)c(N3CCOCC3)cc2n(CP(=O)(O)O)c1=O`, the entry is “inactive”.
The result for `CC(C)(O)c1coc(S(=O)(=O)NC(=O)Nc2c3c(cc4c2CCC4)CCC3)c1` reads “inactive”; that for `C=CC(=O)NC(C)C`, “inactive”.
Consider `CCN(Cc1cccc(S(=O)(=O)O)c1)c1ccc(C(=C2C=CC(=[N+](CC)Cc3cccc(S(=O)(=O)O)c3)C=C2)c2ccccc2S(=O)(=O)[O-])cc1`, for which the Potency result is “inactive”.
The result for `CC(=O)OCCC1CCCCC1` reads “inactive”.

These data come from PubChem BioAssay (Tox21).
